ChEMBL document CHEMBL1961873, “Compounds: GSK PKIS; Assays: Nanosyn kinase panel” (2012)

What was measured:
[1] = target: Mast/stem cell growth factor receptor Kit (Homo sapiens) (UniProt P10721); conditions: at 1 µM
[2] = test system: Mast/stem cell growth factor receptor Kit (Homo sapiens), P10721 [D816V]; conditions: at 0.1 µM
[3] = test system: Mast/stem cell growth factor receptor Kit (Homo sapiens), P10721 [D816V]; conditions: at 1 µM
[4] = test system: Mast/stem cell growth factor receptor Kit (Homo sapiens), P10721 [T670I]; conditions: at 0.1 µM
Mast/stem cell growth factor receptor Kit (Homo sapiens), P10721 [T670I], sequence (P10721 whole entry T670I): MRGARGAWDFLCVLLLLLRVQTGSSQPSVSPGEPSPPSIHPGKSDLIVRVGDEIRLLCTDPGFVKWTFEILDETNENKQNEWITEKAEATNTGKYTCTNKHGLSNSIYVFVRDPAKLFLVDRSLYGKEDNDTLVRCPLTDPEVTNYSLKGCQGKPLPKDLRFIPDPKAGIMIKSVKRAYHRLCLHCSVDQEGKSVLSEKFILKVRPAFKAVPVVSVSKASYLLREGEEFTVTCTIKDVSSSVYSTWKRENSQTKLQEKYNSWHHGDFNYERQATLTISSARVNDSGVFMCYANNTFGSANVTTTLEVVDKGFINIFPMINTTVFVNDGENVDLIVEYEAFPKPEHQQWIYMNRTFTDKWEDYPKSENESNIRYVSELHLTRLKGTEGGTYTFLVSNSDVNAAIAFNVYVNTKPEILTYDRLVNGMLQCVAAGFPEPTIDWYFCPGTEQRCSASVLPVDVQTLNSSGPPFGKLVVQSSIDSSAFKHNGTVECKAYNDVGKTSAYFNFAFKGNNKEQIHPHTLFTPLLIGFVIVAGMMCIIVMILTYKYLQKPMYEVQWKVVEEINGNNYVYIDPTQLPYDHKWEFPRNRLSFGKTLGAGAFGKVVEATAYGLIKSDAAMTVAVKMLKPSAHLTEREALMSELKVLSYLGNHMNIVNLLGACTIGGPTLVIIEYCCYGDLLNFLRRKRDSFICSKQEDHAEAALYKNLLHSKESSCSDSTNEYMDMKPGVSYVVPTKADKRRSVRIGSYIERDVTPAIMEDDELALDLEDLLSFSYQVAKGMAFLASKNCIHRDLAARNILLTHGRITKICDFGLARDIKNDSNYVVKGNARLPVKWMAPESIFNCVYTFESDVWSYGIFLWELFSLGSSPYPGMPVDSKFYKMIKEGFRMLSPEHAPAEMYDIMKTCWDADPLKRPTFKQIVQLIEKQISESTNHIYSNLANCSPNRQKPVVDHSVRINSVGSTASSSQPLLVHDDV

[5] = test system: Mast/stem cell growth factor receptor Kit (Homo sapiens), P10721 [T670I]; conditions: at 1 µM
[6] = test system: Mast/stem cell growth factor receptor Kit (Homo sapiens), P10721 [V560G]; conditions: at 0.1 µM
Mast/stem cell growth factor receptor Kit (Homo sapiens), P10721 [V560G], sequence (P10721 whole entry V560G): as the sequence (P10721 whole entry T670I) above, with V560G, I670T counted along it

[7] = test system: Mast/stem cell growth factor receptor Kit (Homo sapiens), P10721 [V560G]; conditions: at 1 µM
[8] = target: Tyrosine-protein kinase Lck (Homo sapiens) (UniProt P06239); conditions: at 0.1 µM
Tyrosine-protein kinase Lck (Homo sapiens), sequence (P06239 2-509 limits assumed): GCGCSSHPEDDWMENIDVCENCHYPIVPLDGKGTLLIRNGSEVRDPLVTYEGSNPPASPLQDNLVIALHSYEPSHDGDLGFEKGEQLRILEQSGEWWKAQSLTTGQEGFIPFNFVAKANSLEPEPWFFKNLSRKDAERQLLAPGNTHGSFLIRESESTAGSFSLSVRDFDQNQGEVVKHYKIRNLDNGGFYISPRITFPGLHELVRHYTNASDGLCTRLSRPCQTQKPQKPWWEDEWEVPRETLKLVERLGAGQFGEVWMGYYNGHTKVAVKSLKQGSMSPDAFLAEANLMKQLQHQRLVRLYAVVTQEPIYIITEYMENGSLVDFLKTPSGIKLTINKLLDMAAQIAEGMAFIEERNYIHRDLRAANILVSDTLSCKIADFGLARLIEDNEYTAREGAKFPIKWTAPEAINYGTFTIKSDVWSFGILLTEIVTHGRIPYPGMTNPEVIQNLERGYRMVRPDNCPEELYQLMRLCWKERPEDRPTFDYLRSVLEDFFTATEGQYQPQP

[9] = target: Tyrosine-protein kinase Lck (Homo sapiens) (UniProt P06239); conditions: at 1 µM
[10] = target: Leukocyte tyrosine kinase receptor (Homo sapiens) (UniProt P29376); conditions: at 0.1 µM
Leukocyte tyrosine kinase receptor (Homo sapiens), sequence (P29376 whole entry): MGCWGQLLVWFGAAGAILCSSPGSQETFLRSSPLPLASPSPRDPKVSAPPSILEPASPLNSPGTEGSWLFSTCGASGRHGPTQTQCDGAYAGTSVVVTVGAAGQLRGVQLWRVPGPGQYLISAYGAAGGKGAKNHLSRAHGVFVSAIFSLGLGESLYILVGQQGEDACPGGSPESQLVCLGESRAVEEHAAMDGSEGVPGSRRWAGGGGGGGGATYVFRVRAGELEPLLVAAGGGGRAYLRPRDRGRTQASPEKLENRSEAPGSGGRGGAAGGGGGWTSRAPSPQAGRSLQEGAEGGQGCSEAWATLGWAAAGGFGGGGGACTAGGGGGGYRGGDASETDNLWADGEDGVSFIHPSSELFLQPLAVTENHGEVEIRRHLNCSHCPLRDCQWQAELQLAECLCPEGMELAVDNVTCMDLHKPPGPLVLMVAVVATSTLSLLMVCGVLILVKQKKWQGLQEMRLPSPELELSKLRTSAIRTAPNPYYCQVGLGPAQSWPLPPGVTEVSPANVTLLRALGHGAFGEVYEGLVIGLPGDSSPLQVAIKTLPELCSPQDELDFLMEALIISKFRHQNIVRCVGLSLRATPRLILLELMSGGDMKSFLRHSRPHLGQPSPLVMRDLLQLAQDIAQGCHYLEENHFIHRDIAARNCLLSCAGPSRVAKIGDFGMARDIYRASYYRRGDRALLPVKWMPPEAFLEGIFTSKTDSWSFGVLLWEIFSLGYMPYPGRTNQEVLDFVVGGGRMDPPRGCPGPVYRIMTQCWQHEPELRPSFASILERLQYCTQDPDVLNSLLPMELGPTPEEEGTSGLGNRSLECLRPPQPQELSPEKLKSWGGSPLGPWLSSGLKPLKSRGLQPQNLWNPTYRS

[11] = target: Leukocyte tyrosine kinase receptor (Homo sapiens) (UniProt P29376); conditions: at 1 µM
[12] = target: Tyrosine-protein kinase Lyn (Homo sapiens) (UniProt P07948); conditions: at 0.1 µM
Tyrosine-protein kinase Lyn (Homo sapiens), sequence (P07948 2-512 limits assumed): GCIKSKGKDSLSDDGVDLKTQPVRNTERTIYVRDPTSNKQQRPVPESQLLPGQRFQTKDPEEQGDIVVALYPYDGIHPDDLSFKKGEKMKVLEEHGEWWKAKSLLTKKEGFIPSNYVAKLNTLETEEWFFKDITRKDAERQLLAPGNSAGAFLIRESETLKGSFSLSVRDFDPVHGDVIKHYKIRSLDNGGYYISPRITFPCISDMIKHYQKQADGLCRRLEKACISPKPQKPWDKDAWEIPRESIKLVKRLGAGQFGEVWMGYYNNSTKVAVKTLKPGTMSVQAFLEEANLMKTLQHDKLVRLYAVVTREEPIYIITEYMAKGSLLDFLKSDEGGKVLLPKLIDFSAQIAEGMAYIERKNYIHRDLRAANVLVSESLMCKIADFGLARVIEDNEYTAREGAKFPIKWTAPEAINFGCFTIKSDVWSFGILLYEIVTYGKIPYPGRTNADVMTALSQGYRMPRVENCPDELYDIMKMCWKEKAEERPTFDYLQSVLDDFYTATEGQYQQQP

[13] = target: Tyrosine-protein kinase Lyn (Homo sapiens) (UniProt P07948); conditions: at 1 µM
[14] = target: Tyrosine-protein kinase Lyn (Homo sapiens) (UniProt P07948); conditions: at 0.1 µM; remark: listed apart in the source
[15] = target: Tyrosine-protein kinase Lyn (Homo sapiens) (UniProt P07948); conditions: at 1 µM; remark: listed apart in the source
[16] = target: T1, Tyrosine-protein kinase Mer (Homo sapiens) (UniProt Q12866); conditions: at 0.1 µM
T1 sequence (whole entry): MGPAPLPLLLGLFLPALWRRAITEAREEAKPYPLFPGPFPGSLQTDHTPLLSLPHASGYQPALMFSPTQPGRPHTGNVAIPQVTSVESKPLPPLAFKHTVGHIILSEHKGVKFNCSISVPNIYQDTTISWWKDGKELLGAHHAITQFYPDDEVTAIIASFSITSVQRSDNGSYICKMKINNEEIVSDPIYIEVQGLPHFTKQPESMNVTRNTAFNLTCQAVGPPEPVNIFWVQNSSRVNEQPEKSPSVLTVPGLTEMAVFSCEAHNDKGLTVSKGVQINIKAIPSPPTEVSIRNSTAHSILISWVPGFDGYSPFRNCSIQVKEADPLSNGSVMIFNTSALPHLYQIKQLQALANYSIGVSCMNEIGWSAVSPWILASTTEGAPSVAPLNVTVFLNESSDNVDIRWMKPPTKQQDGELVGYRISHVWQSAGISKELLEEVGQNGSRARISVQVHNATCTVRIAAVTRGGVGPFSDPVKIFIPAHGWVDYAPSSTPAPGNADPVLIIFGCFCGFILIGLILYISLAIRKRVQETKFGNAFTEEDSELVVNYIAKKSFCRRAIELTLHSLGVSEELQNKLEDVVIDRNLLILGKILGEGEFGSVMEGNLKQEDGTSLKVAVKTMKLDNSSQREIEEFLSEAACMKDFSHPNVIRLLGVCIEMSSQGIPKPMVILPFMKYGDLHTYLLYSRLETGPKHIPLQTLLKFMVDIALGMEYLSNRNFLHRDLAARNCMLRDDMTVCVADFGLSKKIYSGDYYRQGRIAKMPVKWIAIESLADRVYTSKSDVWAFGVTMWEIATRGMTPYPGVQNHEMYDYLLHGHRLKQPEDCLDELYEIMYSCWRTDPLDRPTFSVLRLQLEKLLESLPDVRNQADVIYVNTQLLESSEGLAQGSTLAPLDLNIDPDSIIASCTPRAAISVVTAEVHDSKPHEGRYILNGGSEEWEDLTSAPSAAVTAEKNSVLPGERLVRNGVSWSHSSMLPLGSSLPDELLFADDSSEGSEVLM

[17] = target: T1, Tyrosine-protein kinase Mer (Homo sapiens); conditions: at 1 µM
[18] = target: Hepatocyte growth factor receptor (Homo sapiens) (UniProt P08581); conditions: at 0.1 µM
Hepatocyte growth factor receptor (Homo sapiens), sequence (P08581 whole entry): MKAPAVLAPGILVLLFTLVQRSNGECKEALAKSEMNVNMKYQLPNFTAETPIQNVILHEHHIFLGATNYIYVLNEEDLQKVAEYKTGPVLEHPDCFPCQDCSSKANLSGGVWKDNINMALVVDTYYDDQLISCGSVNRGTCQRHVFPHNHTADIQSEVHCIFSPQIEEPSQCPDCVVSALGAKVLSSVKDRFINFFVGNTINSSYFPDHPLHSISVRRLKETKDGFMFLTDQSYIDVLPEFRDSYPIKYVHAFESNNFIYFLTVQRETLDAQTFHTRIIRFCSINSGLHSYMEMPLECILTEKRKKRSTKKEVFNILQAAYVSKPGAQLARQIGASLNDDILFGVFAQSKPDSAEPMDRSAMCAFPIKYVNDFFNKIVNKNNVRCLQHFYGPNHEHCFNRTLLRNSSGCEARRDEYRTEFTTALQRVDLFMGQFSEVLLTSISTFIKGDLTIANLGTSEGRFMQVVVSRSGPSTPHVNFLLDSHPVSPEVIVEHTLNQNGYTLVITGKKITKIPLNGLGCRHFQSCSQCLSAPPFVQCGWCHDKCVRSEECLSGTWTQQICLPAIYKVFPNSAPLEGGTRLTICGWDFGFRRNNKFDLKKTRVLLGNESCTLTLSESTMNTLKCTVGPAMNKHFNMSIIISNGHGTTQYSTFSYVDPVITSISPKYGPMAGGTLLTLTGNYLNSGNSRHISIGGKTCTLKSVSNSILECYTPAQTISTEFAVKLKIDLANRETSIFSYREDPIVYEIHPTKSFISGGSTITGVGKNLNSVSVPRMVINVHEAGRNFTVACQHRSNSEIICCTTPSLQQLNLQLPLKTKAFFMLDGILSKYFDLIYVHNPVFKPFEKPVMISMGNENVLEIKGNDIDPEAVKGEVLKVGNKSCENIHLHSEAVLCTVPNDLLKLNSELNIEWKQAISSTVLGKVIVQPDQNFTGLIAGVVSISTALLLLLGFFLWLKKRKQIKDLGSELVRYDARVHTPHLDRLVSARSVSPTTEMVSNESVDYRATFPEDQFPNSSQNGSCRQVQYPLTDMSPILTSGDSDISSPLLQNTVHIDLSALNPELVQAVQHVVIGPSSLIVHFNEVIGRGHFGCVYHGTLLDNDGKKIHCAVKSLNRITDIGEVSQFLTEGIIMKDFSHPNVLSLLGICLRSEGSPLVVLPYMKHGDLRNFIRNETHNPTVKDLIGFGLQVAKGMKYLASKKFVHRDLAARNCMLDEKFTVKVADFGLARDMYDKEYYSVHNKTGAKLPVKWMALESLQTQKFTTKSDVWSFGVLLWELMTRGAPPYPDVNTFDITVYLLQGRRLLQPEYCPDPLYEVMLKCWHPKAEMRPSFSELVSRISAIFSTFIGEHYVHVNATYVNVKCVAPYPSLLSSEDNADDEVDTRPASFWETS

[19] = target: Hepatocyte growth factor receptor (Homo sapiens) (UniProt P08581); conditions: at 1 µM
[20] = target: T2, Muscle, skeletal receptor tyrosine-protein kinase (Homo sapiens) (UniProt O15146); conditions: at 0.1 µM;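 also: values are mean inhibition of MuSK from the GSK PKIS kinase screening panel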
T2 sequence (whole entry): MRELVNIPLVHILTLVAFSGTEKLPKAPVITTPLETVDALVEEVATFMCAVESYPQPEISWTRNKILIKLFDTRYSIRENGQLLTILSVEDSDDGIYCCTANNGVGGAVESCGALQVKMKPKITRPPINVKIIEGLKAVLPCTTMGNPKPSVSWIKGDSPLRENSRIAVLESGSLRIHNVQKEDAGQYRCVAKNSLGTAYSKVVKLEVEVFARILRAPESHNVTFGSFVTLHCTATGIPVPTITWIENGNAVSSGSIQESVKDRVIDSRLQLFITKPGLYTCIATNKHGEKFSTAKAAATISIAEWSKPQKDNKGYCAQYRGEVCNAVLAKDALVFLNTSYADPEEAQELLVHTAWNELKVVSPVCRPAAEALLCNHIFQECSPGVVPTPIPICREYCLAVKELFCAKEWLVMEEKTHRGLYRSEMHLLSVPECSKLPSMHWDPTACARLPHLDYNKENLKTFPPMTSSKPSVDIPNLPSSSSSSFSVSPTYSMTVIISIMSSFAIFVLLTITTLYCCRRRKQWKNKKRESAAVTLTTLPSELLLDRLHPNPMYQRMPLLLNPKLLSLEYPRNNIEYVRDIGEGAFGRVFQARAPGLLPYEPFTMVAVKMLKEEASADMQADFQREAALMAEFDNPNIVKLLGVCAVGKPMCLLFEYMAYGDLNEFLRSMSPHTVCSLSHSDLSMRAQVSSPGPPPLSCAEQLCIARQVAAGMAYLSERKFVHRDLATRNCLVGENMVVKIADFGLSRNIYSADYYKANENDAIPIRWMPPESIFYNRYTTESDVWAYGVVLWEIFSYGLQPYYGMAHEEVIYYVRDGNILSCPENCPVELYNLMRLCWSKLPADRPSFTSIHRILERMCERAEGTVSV

Mast/stem cell growth factor receptor Kit (Homo sapiens), P10721 [D816V], sequence (P10721 whole entry D816V): as the sequence (P10721 whole entry T670I) above, with I670T, D816V counted along it
Mast/stem cell growth factor receptor Kit (Homo sapiens), sequence (P10721 whole entry): as the sequence (P10721 whole entry T670I) above, with I670T counted along it

| Structure (SMILES) | inhibition [1] | inhibition [2] | inhibition [3] | inhibition [4] | inhibition [5] | inhibition [6] | inhibition [7] | inhibition [8] | inhibition [9] | inhibition [10] | inhibition [11] | inhibition [12] | inhibition [13] | inhibition [14] | inhibition [15] | inhibition [16] | inhibition [17] | inhibition [18] | inhibition [19] | inhibition [20] |
| --- | --- | --- | --- | --- | --- | --- | --- | --- | --- | --- | --- | --- | --- | --- | --- | --- | --- | --- | --- | --- |
| NS(=O)(=O)c1ccc(-c2cc3ccncc3cc2OCc2ccccc2)cc1 | 8.06% | 2.17% | 3.92% | 2.02% | 4.23% | 0.41% | 0.33% | 1.15% | 3.87% | 6.08% | 14.8% | 5.43% | 8.06% | 4.33% | 5.23% | 0.4% | 1.77% | 9.74% | 5.85% | 1.45% |
| Cc1cc(O)cc(C)c1/C=C/c1cncc(C(=O)N(C)C)c1 | 8.58% | 0.33% | 1.49% | 2.61% | 1.57% | 5.07% | 4.85% | 3.69% | 8.38% | 2.93% | 3.38% | 4.08% | 7.54% | 3.61% | 6.35% | 1.7% | 8.23% | 1.87% | 10.9% | 8.6% |
| c1ccc(Nc2ncc(-c3ccccc3)o2)cc1 | 88.1% | 1.88% | 3.71% | 4.48% | 40% | 1.47% | 50.4% | 3.52% | 10.9% | 6.86% | 6.52% | 5.9% | 9.62% | 4.91% | 7.76% | 2.15% | 2.41% | 3.87% | 6.02% | 3.65% |
| COC(=O)c1ccc2c(c1)C(=Cc1cc(Br)c(O)c(Br)c1)C(=O)N2 | 16.2% | -0.82% | 4.08% | 2% | 2.74% | -3.35% | 0.2% | 5.24% | 15.3% | 6.76% | 34% | 3.81% | 17.1% | 2.84% | 12.9% | 1.09% | 2.17% | 2.4% | 8.25% | 3% |
| CN(C)C(=O)O[C@H]1CN[C@H](C#Cc2cc3ncnc(Nc4ccc(OCc5cccc(F)c5)c(Cl)c4)c3s2)C1 | 3% | 2.35% | -1.14% | 1.09% | 0.88% | 0.04% | 2.8% | 1.92% | 3.02% | 1.7% | 3.95% | 3.87% | 4.57% | 1.48% | 3.94% | 0.43% | 3.05% | 1.84% | 6.26% | 2.98% |
| Nc1nccc(-c2c(-c3ccc(F)cc3)ncn2CCCN2CCOCC2)n1 | 11.4% | 5.23% | 5.35% | 5% | 0.35% | -0.56% | 1.5% | 2.05% | 7.4% | 2.33% | 2.3% | 5.23% | 9.61% | 2.71% | 5.84% | 0.72% | 2.2% | 3.68% | 5.4% | 0.89% |
| CCCN1CCCC(c2ccc(Nc3nc(Nc4cc(F)ccc4C(N)=O)c4cc[nH]c4n3)c(OC)c2)C1 (stereo not given) | 13.1% | 4.45% | 4.83% | 2.47% | 3.44% | -0.05% | -0.43% | 1.09% | 6.22% | 95% | 95.5% | 7.48% | 7.83% | 3.89% | 4.64% | 3.05% | 14.1% | 2.96% | 20.6% | 3.6% |
| C[C@@H](Oc1cc(-n2cnc3ccc(OC[C@@H](O)CO)cc32)sc1C(N)=O)c1ccccc1Cl | 4.68% | -3.17% | 1.58% | -1.2% | 0.87% | 3.36% | 2.13% | 1.2% | 6.12% | -0.43% | 3.54% | -0.6% | 3.84% | -0.83% | 2.72% | 5.8% | 3.84% | -4.12% | -4.35% | 9.09% |
| c1ccc(Cc2nc3ccc(Nc4ncnc5ccccc45)cc3[nH]2)cc1 | 11.5% | 2.6% | 7.57% | 5.98% | 3.71% | 2.34% | 5.96% | 2.08% | 9.45% | 2.98% | 2.52% | 5.18% | 10.3% | 2.45% | 8.65% | 0.72% | 1.74% | 4.71% | 7.9% | 3.14% |
| COc1ccc(-c2nn3ncccc3c2-c2ccnc(Nc3cccc(C(F)(F)F)c3)n2)cc1 | 26.5% | 0.93% | 3.05% | 3.67% | 4.13% | -1.16% | 7.05% | 3.91% | 20.3% | 2.17% | 2.59% | 4.45% | 12.7% | 3.78% | 10.3% | 1.45% | 3.23% | 6.61% | 12.1% | 2.37% |
| COc1cccc(-n2ncc3c(N/N=C/c4ccc(C)cc4)ncnc32)c1 | 10.6% | 2.8% | 6.2% | 0.52% | 4.07% | -2.84% | -2.13% | 7.28% | 21.3% | 4.23% | 8.61% | 9.2% | 23.2% | 5.91% | 18.6% | 2.65% | 4.53% | -2.1% | 7.4% | 6.89% |
| Cc1nc(-c2ccccc2)n2nc(NCCCN3CCOCC3)ncc12 | 8.46% | 1.35% | 1.56% | 1.72% | 1.33% | -1.38% | 0.39% | 2.08% | 5.01% | 2.89% | 2.41% | 2.4% | 2.59% | 2.14% | 2.72% | 4.66% | 5.5% | 2.77% | 0.32% | 1.84% |
| CN(C)C(=O)O[C@@H]1CN[C@@H](C#Cc2cc3ncnc(Nc4ccc(OCc5cccc(F)c5)c(Cl)c4)c3s2)C1 | -0.23% | 1.36% | -2.75% | -2.12% | -2.74% | 0.19% | 4.14% | 1.89% | 5.66% | 0.9% | 0.68% | 0.77% | 2.73% | 0.28% | 1.62% | -0.95% | 2.89% | 5.31% | 0.32% | -0.25% |
